Assay results published in PubChem BioAssay AID463173 (ICCB-Longwood Screening Facility, Harvard Medical School, 2010).
The campaign covered roughly 52,000 compounds. About 1,700 (3.3%) were called active. No stated cut-off is given here; in the data, active means survival mostly below about 52% (no sharp cut-off); inactive means mostly above about 56%. The sample as a whole holds a higher share of actives than the screen did.

test system: Wild type; test: growth inhibition of S. aureus wild type versus tarO mutant, primary screen, teichoic acid synthesis inhibitors, RN4220, OD600 (AID 463173); details: S. aureus RN4220 wild type/DeltatarO growth, OD600, 18 h, stronger effect = lower value, screened at 18.75 µg/mL (by protocol)

With `Cc1ccc(C(=O)c2cn(Cc3ccc(Cl)cc3)c3nc(C)ccc3c2=O)cc1` as the compound, how does the survival read?
Its survival is 53% (inactive).

With `CCCN1C(C(=O)c2ccccc2)=C(OC(=O)COc2ccc(C)cc2)c2ccccc2S1(=O)=O` as the compound, how does the survival read?
Its survival is 25% (inactive).

`Cc1cccc(Nc2nnc(-c3ccc(C)c(S(=O)(=O)N4CCN(C)CC4)c3)c3ccccc23)c1` was tested. Which survival did it give?
Its survival is 147% (inactive).

For `Cc1cccc(N2CCN(c3c4c(nc5nncn35)CCC4)CC2)c1C`, which survival is on record?
The survival was 84% (inactive).

With `O=C(COCc1cc(-c2cccs2)on1)Nc1cccc(O)c1` as the compound, how does the survival read?
The survival was -3% (active).

How did the survival turn out when `O=C(Nc1ccccc1C(F)(F)F)C1CCN(S(=O)(=O)c2ccccc2)CC1` was run?
The survival was 72% (inactive).

For `CCCCN1CC(c2nc3ccccc3n2CCCCOc2ccccc2C)CC1=O` (configuration not stated), which survival is on record?
The survival was 15% (active).

`CC(=O)N1CCc2c(sc3c2c(=O)n(CCc2ccccc2)c(=O)n3Cc2ccc(Cl)cc2)C1` was tested. Which survival did it give?
The survival was 65% (inactive).

`COc1ccc(NC(=O)C2CCN(C(=O)c3sc4nc[nH]c(=O)c4c3C)CC2)c(OC)c1` was tested. Which survival did it give?
The survival was 81% (inactive).

How did the survival turn out when `CCOC(=O)c1c(NC(=O)CCCOc2ccccc2C)sc2c1CCC(C)C2` (configuration not stated) was run?
Its survival is 6% (active).

How did the survival turn out when `Oc1ccc(Nc2nc3ccccc3n3cnnc23)cc1` was run?
Its survival is 78% (inactive).

Which survival does the source give for `Cc1ccnc(NCc2cccc3ccccc23)c1` here?
The survival was 115% (inactive).

Which survival does the source give for `CCOC(=O)/C(C#N)=N\Nc1ccccc1OC` here?
Its survival is 105% (inactive).

With `CCc1ccc(-n2c(SCc3ccccc3F)nc3[nH]ncc3c2=O)cc1` as the compound, how does the survival read?
The survival was 93% (inactive).

How did the survival turn out when `CN(C)CCN(Cc1ccco1)C(=O)c1cc2c(s1)-c1ccccc1OC2` was run?
The survival was 70% (inactive).

How did the survival turn out when `O=C(NCc1ccccn1)c1cc2n(n1)C(C(F)(F)F)CC(c1ccco1)N2` (configuration not stated) was run?
Its survival is 108% (inactive).

Which survival does the source give for `CCc1ccc(OCCn2c(C3CC(=O)N(Cc4ccc(F)cc4)C3)nc3ccccc32)cc1` (configuration not stated) here?
Its survival is -14% (active).

With `CCc1cccc(-n2nnc(-c3nsc(NC(=O)c4ccc(C)cc4)n3)c2C)c1` as the compound, how does the survival read?
The survival was 53% (inactive).

With `Cc1cc2c(cc1C)-n1c(-c3ccccc3)c3c(=O)n(C)c(=O)n(C)c3c1C(c1ccco1)N2` (configuration not stated) as the compound, how does the survival read?
Its survival is 88% (inactive).

`Cc1nnc(SCc2nc(-c3ccc(Cl)cc3)no2)n1-c1ccc(F)cc1` was tested. Which survival did it give?
The survival was 100% (inactive).

How did the survival turn out when `CCOc1ccc(CN2CCN(Cc3ccc4c(c3)c3ccccc3n4CC)CC2)cc1` was run?
Its survival is -1% (active).

With `Cc1cccc(-c2nc(SCCCOc3ccccc3Cl)n3[nH]c(=O)cc3n2)c1` as the compound, how does the survival read?
Its survival is 65% (inactive).

How did the survival turn out when `O=C(/C=C/c1ccc(Cl)cc1)N1CCC(c2nc3ccccc3o2)CC1` was run?
Its survival is 120% (inactive).

With `Cc1ccc(OCCCC(=O)Nc2sc3c(c2C(N)=O)CCCC3)cc1` as the compound, how does the survival read?
The survival was 57% (inactive).

For `CCn1ccc2cc(S(=O)(=O)N3CCC(C(=O)NCc4ccc(OC(C)C)cc4)CC3)ccc21`, which survival is on record?
The survival was 69% (inactive).

For `Cc1cc(Br)ccc1NC(=O)CSc1c2c(nc3ccccc13)CCC2`, which survival is on record?
Its survival is 75% (inactive).

For `O=C(CN1CCC(n2cnc3cc(F)ccc32)CC1)Nc1ccccc1Br`, which survival is on record?
The survival was 108% (inactive).

Which survival does the source give for `CCOc1ccccc1CN1CCc2nc(N3CCN(C)CC3)ncc2C1` here?
The survival was -4% (active).

`Cc1cc(C)n2c(SCC(=O)N(C)C3CCCCC3)nnc2n1` was tested. Which survival did it give?
The survival was 101% (inactive).

For `COc1ccccc1NC(=O)c1sc2cccc(Cl)c2c1Cl`, which survival is on record?
Its survival is 71% (inactive).

How did the survival turn out when `CCc1ccc(NC(=O)Cn2nnc(C(=O)NCc3ccco3)c2N)cc1` was run?
The survival was 94% (inactive).

Which survival does the source give for `O=C1c2[nH]nc(-c3ccc(Br)cc3)c2C(c2cccc(O)c2)N1c1ccc(Cl)cc1` (configuration not stated) here?
The survival was 1% (active).
